High-throughput results as filed in PubChem.
The full list was thinned out, with hits kept by preference.
LmPK inh: blocks Leishmania mexicana pyruvate kinase activity | Q27686 | 0.37% of 290,000 active | purified LmPK, Kinase-Glo ATP luminescence, 1 h | Potency, µM (top dose mostly 57.5 µM), actives largely listed as inhibitors | AID 1721; active = well fitted curve in the direction sought with a large enough effect; inconclusive = small, poorly fitted or top-dose-only effect, or another doubt; inactive = no such curve, though single readings can be large; an effect the other way counts as inactive or inconclusive
Target sequence (Q27686 whole entry, looked up): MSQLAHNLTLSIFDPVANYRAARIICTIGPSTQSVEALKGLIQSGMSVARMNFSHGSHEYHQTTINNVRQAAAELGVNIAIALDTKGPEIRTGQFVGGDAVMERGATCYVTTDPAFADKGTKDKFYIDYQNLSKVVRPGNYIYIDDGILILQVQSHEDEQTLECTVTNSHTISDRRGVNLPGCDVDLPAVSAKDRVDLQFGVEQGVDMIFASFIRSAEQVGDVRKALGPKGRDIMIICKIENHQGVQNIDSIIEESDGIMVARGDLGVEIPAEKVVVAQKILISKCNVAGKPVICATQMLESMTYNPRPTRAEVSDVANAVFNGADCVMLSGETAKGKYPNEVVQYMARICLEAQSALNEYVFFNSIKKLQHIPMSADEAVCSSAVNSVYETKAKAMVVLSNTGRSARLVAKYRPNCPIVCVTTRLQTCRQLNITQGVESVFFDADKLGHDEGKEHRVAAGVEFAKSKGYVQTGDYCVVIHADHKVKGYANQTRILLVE
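qHTS format; LmPK 0.1 nM; substrates PEP 0.5 mM and ADP 0.1 mM. One-hour room-temperature incubation, then coupled luciferase luminescence; 0.5 nM enzyme wells mark activation.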
CHX counter: affects cycloheximide protein synthesis inhibition readout, counter-screen; 12% of 300,000 active; max response, %; cell reporter, cycloheximide protein synthesis inhibition counterscreen; AID 2314; in the data active = max response mostly above about 13%, no sharp cut-off; inactive = mostly below about 14%; note: read at 38.3 µM for the half of the compounds with a filed dose
Shiga inhibitor: Shiga toxin inhibition; Vero cells, Shiga toxin protein synthesis inhibition reporter; inhibition, % at 38.7 µM; 9.2% of 290,000 active; in the data active = inhibition mostly above about 28%, no sharp cut-off; inactive = mostly below about 43%
TbPYK inhibitor: inhibitors of Trypanosoma brucei pyruvate kinase | TbPYK enzyme, Kinase-Glo Plus ATP luminescence, 45 min | Q57TT1 | AID 624173 | 0.12% of 410,000 active | Potency, µM (top dose mostly 76.8 µM), usual class: inhibitors; active = well fitted curve in the direction sought with a large enough effect; inconclusive = small, poorly fitted or top-dose-only effect, or another doubt; inactive = no such curve, though single readings can be large; an effect the other way counts as inactive or inconclusive; note: nearly all actives have a fitted effect of over 50% in size
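Screened from lowest to highest concentration, compounds were pinned into TbPYK/substrate mixtures, and ADP (130 uM final) was added. Plates sat at room temperature for 45 min prior to Kinase-Glo Plus detection by luminescence.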
SARS PLP yeast: blocks SARS-CoV papain-like protease in a yeast assay. S. cerevisiae expressing SARS-CoV PLpro, growth rescue. Potency, µM (highest dose often 32.9 µM), hits mostly activators. 0.19% of 330,000 active; note: nearly all actives have a fitted effect of over 55% in size
NS1 function inh: inhibitors of influenza NS1 protein function | Potency, µM (titrated, usually from 46.1 µM) | 0.4% of 270,000 active | AID 2326; note: actives are rising curves; nearly all actives have a fitted effect of over 50% in size
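Growth recovery, yeast-based: influenza A NS1 expressed in S. cerevisiae causes slow growth, and suppressors are detected by OD600. The parent strain without NS1 is used as positive control.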
Numbers stand for hits; . = inactive; ? = inconclusive; / = no result given; + = active, no number; [ ] = another dose, or the depositor's remark. Unless noted, calls come from the whole dose curve.

SMILES	LmPK inh	CHX counter	Shiga inhibitor	TbPYK inhibitor	SARS PLP yeast	NS1 function inh
CN(C)c1ccc(C(=O)/C=C/c2ccco2)cc1	.	50	112	.	.	.
CCCc1nc(Nc2nc3ccccc3o2)nc(C)c1C(=O)OCC	.	61	129	.	.	.
Cc1ccc(N(C)/N=C/c2ccc(Cl)cc2Cl)nn1	.	16	.	.	.	.
O=C(COC(=O)c1ccccc1NC(=O)c1ccco1)NCCC1=CCCCC1	.	30	.	.	.	.
Cc1cccc(-c2nc(Cn3c(=O)cc(-c4ccccc4)c4c(C)nn(C)c43)c(C)o2)c1	/	/	/	.	/	/
COC(=O)c1c(NC(=O)CCCOc2ccc(C)cc2)sc2c1C(C(=O)OC)CC2 (centres undefined)	/	.	.	.	/	/
O=C(NC1CC1)c1c(O)c2ccccc2[nH]c1=O	.	.	.	.	.	.
CCCSc1nnc(NC(=O)Nc2ccc(C)cc2)s1	.	.	.	.	.	.
CN(C)CCCNC(=O)C(=O)NCC(c1ccc2c(c1)OCO2)N1CCOCC1 (centres undefined)	/	/	/	.	/	/
COc1cc[n+]([O-])cc1[N+](=O)[O-]	/	/	/	.	/	/
Cn1ccnc1C(=O)c1ccc(S(=O)(=O)N2CCCC2)cc1	.	14	.	.	.	.
COc1cccc(-c2noc(CCCC(=O)NC3CCCC3)n2)c1	.	15	.	.	.	.
Cc1cc(C(=O)N/N=C/c2c(C)nn(-c3ccccc3)c2Cl)n[nH]1	.	18	49	.	.	.
CSc1ccc(-c2nnn(Cc3ccccn3)n2)cc1	.	19	79	.	.	.
c1csc(CNc2ncnc3nc[nH]c23)c1	.	16	.	.	.	.
CCOC(=O)Cn1nnc(-c2ccc(S(C)(=O)=O)cc2)n1	.	.	.	.	.	.
COc1cccc(C=Nc2ccccc2C(=O)Nc2nccs2)c1OC	.	.	.	.	.	.
COc1ccc(O)c(C(=O)c2cnn(-c3ccccn3)c2)c1	.	33	63	.	.	.
COc1ccc(/C=N/NC(=O)/C(=C/c2ccccc2)CCO)cc1	.	12	.	.	.	.
O=C(NN1CCCCC1)c1ccccc1	.	.	.	.	.	.
Cn1c(SCc2nc3ccccc3c(=O)[nH]2)nnc1-c1ccco1	.	.	.	.	.	.
O=C(CSc1nnc(NC2CCCCC2)s1)Nc1ccc(N2CCOCC2)cc1	.	21	41	.	.	.
CC(C)c1onc(C(=O)NCc2ccc(Cl)cc2)c1[N+](=O)[O-]	.	.	.	.	.	.
COc1ccc(Cl)cc1S(=O)(=O)Nc1ncn[nH]1	.	.	.	.	.	.
O=C(NC1=NCCS1)c1cccc(N2C(=O)c3ccccc3C2=O)c1	.	.	.	.	.	/
SMILES	LmPK inh	CHX counter	Shiga inhibitor	TbPYK inhibitor	SARS PLP yeast	NS1 function inh
COc1ccc(C)cc1NC(=O)CN1c2ccccc2S(=O)(=O)c2ccccc21	/	/	/	.	/	/
Cc1occc1C(=O)NNC(=O)COc1ccc(Br)cc1Br	.	.	50.0	.	.	.
Cc1cccc(-c2cc3c(nn2)-c2ccccc2C3=O)c1	7.08µM	30.1	48.0	.	.	.
Cc1ccccc1NC(=O)c1cccc(C(F)(F)F)c1	.	.	.	.	.	.
CC(C)(C)c1cc(NC(=O)COC(=O)c2ccc3c(=O)n4c(nc3c2)CCC4)n(-c2ccccc2)n1	.	16	.	.	.	.
COCCN1Cc2cc(=O)n3c([nH]c4ccccc43)c2C1=N	.[11.5 µM]	22	.	.	.	/
O=C(Nc1c(-c2ccc(F)cc2)nc2ccccn12)c1ccccc1F	/	/	/	.	/	/
CCCCn1c(NCc2ccc3c(c2)OCO3)nc2ccccc21	.	12	.	.	.	.
O=C(/C=C/Nc1ccc(F)c(F)c1)c1cccs1	.	40	53	.	.	.
Cc1ccccc1OCC(=O)Nc1cccc(Cl)c1C	.	.	.	.	.	.
Cc1nc(Nc2ccccc2C(F)(F)F)sc1C(=O)N(C)C	.	26.1	44.8	.	.	/
O=C1c2ccccc2NC(c2ccccc2O)N1c1ccc(F)cc1 (centres undefined)	.	67	56	.	.	.
Cc1ccc2occ(C(=O)c3ccco3)c(=O)c2c1	.	.	48	.	.	.
CCN1CCN(CCNC(=O)c2ccc(/C=C3\Sc4ccccc4N(Cc4ccccc4F)C3=O)cc2)CC1	.	.	.	.	.	/
CC1CCCC(C)N1C(=O)COC(=O)c1ccc2c(c1)OCO2 (centres undefined)	.	17	.	.	.	.
Fc1ccccc1N1CCN(c2ncnc3onc(-c4ccc(Cl)cc4)c23)CC1	/	/	/	.	/	/
O=C(NCc1cccs1)C1CC(c2ccc(Cl)cc2)=NO1 (centres undefined)	.	12.6	.	.	.	.
Nc1ccccc1SSc1ccccc1N	.	69	127	?	.	.
Cc1ccc(NC(=O)[C@H](NC(=O)[C@@H]2Cc3ccccc3CN2)c2ccccc2)cc1C	.	17	.	.	.	.
CC(=O)NN1C(=O)c2ccccc2NC1c1ccccc1F (centres undefined)	.	.	.	.	.	.
O=C(Nc1ccc(-c2nc3ccccc3o2)cc1)c1cccnc1	.	44	115	.	.	.
CC(=O)Nc1ccc(N2CCOCC2)c([N+](=O)[O-])c1	.	.	.	.	.	.
Clc1ccc(-c2noc(CCCc3ccccc3)n2)cc1	.	.	.	/	.	.
CS(=O)(=O)N(Cc1ccccc1)c1ccc(C(=O)N2CCN(c3cccc(Cl)c3)CC2)cc1	.	22	.	.	.	.
Cn1c(=NC(=O)COc2ccccc2)sc2ccccc21	.	42	78	.	.	/
SMILES	LmPK inh	CHX counter	Shiga inhibitor	TbPYK inhibitor	SARS PLP yeast	NS1 function inh
Fc1ccccc1CSCc1nc2ccccc2[nH]1	.	25	101	.	.	.
O=C(CSc1ccccc1)Nc1nccs1	.	28	50	.	.	/
CC(C)CC1c2[nH]c3ccccc3c2CCN1C(=O)CCC(=O)N(C)C (centres undefined)	.	.	44.1	.	.	.
COc1ccc(-n2nc3c(c2NC(=O)c2cc4ccccc4oc2=O)CS(=O)(=O)C3)cc1	/	/	/	/	/	6.3µM
CC(=O)Oc1cccc(/C=C2\Sc3ccccc3C2=O)c1	?	28	51	.	.	.
O=C1c2ccccc2S(=O)(=O)N1CC1CC(c2ccccc2)=NO1 (centres undefined)	.	44	89	.	.	.
COC(=O)CN1C(=O)[C@@H]2[C@H](C1=O)[C@@H]1CC(C(=O)OC)=C[C@@H](C(=O)OC)C3C1=C(C(=O)[C@]3(C)NC(=O)c1ccccc1)[C@@H]2C (some centres undefined)	/	.	.	/	/	/
c1ccc(Cn2nnnc2C(c2ccncc2)N2CCOCC2)cc1 (centres undefined)	.	.	.	.	.	.
COc1ccc2cc(C(=O)N3CCN(c4ccc(F)cc4)CC3)[nH]c2c1	.	.	.	.	.	.
